# Active and inactive are the calls of the source. The rule behind the calls is not given here.
# Test: C difficile toxins, biochemical counterscreen, UDPG substrate absence, confirmatory dose response (AID 720650)
# Details: series mostly up to 19.5 µM
row,SMILES,AC50
1,S=C(NCCc1ccccc1)Nc1ncccn1,inactive
2,CC(=O)Nc1ccc(S(=O)(=O)Nc2nc3ccccc3nc2-n2ccc(=NC(=O)c3ccc(F)cc3)cc2)cc1,inactive
3,Cn1c(SCC(=O)c2cc3ccccc3o2)nnc1-c1ccccc1,inactive
4,O=C(NC(=S)NNC(=O)c1ccccc1F)c1cccnc1,inactive
5,COc1ccc(SC[C@H](C)CN2CC[C@H](NC(=O)OCc3ccccc3)CCC2=O)cc1,inactive
6,FC(F)(F)c1cc(CCN2CCNC[C@H]2Cc2cccc3ccccc23)cc(C(F)(F)F)c1,19.9 µM (active)
7,Cc1cc(O)ccc1NC(=O)c1ccccc1,17.9 µM (active)
8,Cc1noc(/C=C/c2ccccc2F)c1S(=O)(=O)N1CCC(C(=O)N2CCN(C)CC2)CC1,inactive
9,CCN1/C(=C2\OC(=S)N(C)C2=O)C=Cc2ccccc21,inactive
10,CCCCn1c(=S)[nH]c2c(=O)n(C)c(=O)n(C)c21,14.9 µM (active)
11,CCNC(=O)C[C@H]1CC[C@@H]2[C@@H](COc3ccc(NC(=O)c4cccc(OC)c4)cc3C(=O)N2C)O1,> 39 µM (inactive)
12,ClCC(CNCc1ccccc1)c1ccccc1 (configuration not stated),inactive
13,O=C(CSc1nnc(-c2ccncc2)o1)N1CCCCCC1,inactive
14,CNC(=O)C1CCN(S(=O)(=O)c2c(C)noc2/C=C/c2ccc(OC)cc2)CC1,inactive
15,CC(=O)Nc1ccc(NC(=O)[C@@H]2CCCN2S(=O)(=O)c2ccc3c(c2)OCCO3)cc1,inactive
16,CC[C@H](C)[C@H]1CNC(=S)N1CC1CCN(CCCC2CCCC2)CC1,inactive
17,CN(C(=O)Cn1c(=O)oc2cc(S(=O)(=O)N3CCCC3)ccc21)C1CCCCC1,inactive

# From PubChem BioAssay AID720650 (Broad Institute, 2013)
